Source: PubChem
SMARCA2 activ – SMARCA2 (BRM) function activators, primary screen, cell-based, luminescence, high throughput. 1% of 370,000 active. AID 652017, 2013. activation, % at 9.1 µM. MG213 cells, MMTV-luciferase reporter, dexamethasone, overnight; in the data active = activation above about 7.8%;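 note: 0% = vehicle wells and 100% = reference activator wells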
Hsp70 act – Hsp70 transcriptional activators, primary screen, cell-based, HeLa, Hsp70 promoter luciferase, luminescence, 10 µM | HeLa Hsp70 promoter luciferase reporter; scaled: vehicle 0, proteasome-inhibitor control 100% | activation, % at 10 µM | 0.04% of 200,000 active | AID 1203, 2008;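 active = activation above the mean across all tested compounds plus 3 SD, cutoff set per campaign, cut at about 5.5% in these data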;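 note: 100% = MG132 at 30 µM as the positive control and 0% = DMSO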
GalR3 antagonist – GalR3 antagonists in HEK293 cells, primary screen, cell-based, fluorescence readout; Galanin receptor type 3 (Homo sapiens), O60755; HEK293 GalR3-CNG cAMP membrane potential fluorescence; galR3 body fused to GalR1 C-terminus; inhibition, % at 3 µM; 0.44% of 360,000 active; AID 651719, 2012;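 active = inhibition above the screen-wide average plus 3 SD, cut at about 13% in these data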;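 note: forskolin and galanin both at EC90 stimulate the cells; cAMP rise reported by CNG channel membrane potential dye signal; 0% = forskolin plus galanin with DMSO and 100% = forskolin alone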
Target sequence (O60755 1-299 limits assumed): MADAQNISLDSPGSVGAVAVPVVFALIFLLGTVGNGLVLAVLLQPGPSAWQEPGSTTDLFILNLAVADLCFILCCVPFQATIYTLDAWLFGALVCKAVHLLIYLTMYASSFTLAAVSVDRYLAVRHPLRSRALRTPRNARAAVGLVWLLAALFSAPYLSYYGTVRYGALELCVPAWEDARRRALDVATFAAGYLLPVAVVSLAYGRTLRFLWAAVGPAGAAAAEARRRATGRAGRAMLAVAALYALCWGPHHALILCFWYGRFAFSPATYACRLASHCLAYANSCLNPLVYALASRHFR
HIF activator – HIF pathway transcriptional activators, primary screen, cell-based, U2OS HRE-luciferase, luminescence; U2OS HRE-luciferase reporter; normalized: DMSO 0%, desferrioxamine 100%; 0.32% of 300,000 active; activation, % at 7.5 µM (by protocol);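 active = mean activation of at least 10% of the iron chelator positive control signal, with at least half of replicates also reaching 10%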
FXN GAA850 act – FXN promoter activators, primary screen, cell-based, luciferase luminescence, HEK293 lucGAA850; 0.56% of 360,000 active; HEK293 lucGAA850 FXN promoter luciferase reporter, 24 h; percent of 10 µM SAHA response; activation, % at 6 µM; AID 540364, 2011;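 active = activation above the average of all compounds screened plus 3 SD, cutoff fixed separately per campaign, cut at about 7.5% in these data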;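 note: 0% = DMSO wells and 100% = 10 µM SAHA wells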
SMARCA2 conf – SMARCA2 (BRM) function activators, confirmation, cell-based, luminescence, triplicate | shares compounds with SMARCA2 activ | MG213 cells, MMTV-luciferase with dexamethasone, overnight; MG213 cells expressing E1A, Rb sequestered; DMSO wells 0%, reference activator 100% | activation, % at 9.1 µM | 30% of 3,500 active;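 active = activation above its plate's cutoff, the mean activation of tested wells plus 3 SD, cut at about 7.9% in these data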
VP16 Luc act – GAL4-VP16 luciferase reporter activation, counter-screen for SMARCA2 (BRM) activator project, cell-based, pG5luc, luminescence, high throughput. shares compounds with SMARCA2 activ. HEK293 GAL4-VP16 pG5luc reporter; scaled: DMSO wells 0%, SAHA wells 100%. activation, % at 9.1 µM. 41% of 3,500 active. AID 686939, 2013;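 active = activation above the solvent-only control well mean plus 3 SD, averaged across control plates, cut at about 5.2% in these data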
* hit, by the source's call; x = no result shown. A selection: hits, their analogues and other compounds. The true share with any hit is near 2.2%.

SMILES	SMARCA2 activ	Hsp70 act	GalR3 antagonist	HIF activator	FXN GAA850 act	SMARCA2 conf	VP16 Luc act
Cc1ccc(SCCNC(=S)Nc2ccccc2)cc1	8.8*	0	-2	0	0	-5	0
C=CCn1c(O)c(C2=c3ccccc3=NC2=O)sc1=Nc1ccc(O)cc1	9.6*	x	-3	0	1	-2	-1
COc1ccc(N2C(=S)N(C(=O)c3ccccc3)C(=Nc3ccccc3)C2=Nc2ccccc2)cc1	11*	0	-5	3	6	2	3
COc1ccc2nc(-c3ccco3)c(-c3ccco3)nc2c1	11*	0	-8	x	1	-7	9.2*
O=c1c2ccccc2sc2ccccc12	8.5*	x	-5	x	3	7	5.9*
Cc1nc(-c2ccccc2)sc1C(=O)O	2	0	0	0	3	x	x
C=CCNc1cccc2c1S(=O)(=O)N[C@@H](Cc1ccccc1)CO2	-3	x	-6	x	x	x	x
O=c1c2c(nc3cc(-c4cccc(Cl)c4)[nH]n13)CCC2	10*	0	-4	1	4	16*	13*
COc1ccc(N=C2SCC(=O)N2CCc2ccc(OC)c(OC)c2)cc1	3	x	0	0	0	x	x
CC(=O)c1ccc(Sc2nnnn2-c2ccccc2)c([N+](=O)[O-])c1	8.6*	0	-4	0	-8	8	2
COC(=O)/C(C#N)=C/c1c(N2CCN(c3ccccc3)CC2)nc2ccccn2c1=O	3	x	-9	3	-1	x	x
O=C(NC(=S)NNC(=O)c1cnccn1)c1ccc(Cl)cc1	-2	x	1	1	3	x	x
O=[N+]([O-])c1cccc(-c2nc(-c3cccs3)c(-c3cccs3)[nH]2)c1	-3	0	-7	0	-3	x	x
O=c1c2c(nc3cc(-c4cccc(F)c4)[nH]n13)CCC2	12*	0	-6	0	5	8.0*	12*
O=[N+]([O-])c1ccc(COc2cccc(CO)c2)cc1	6	x	-5	x	x	x	x
COc1ccc(C(=O)/C=C/c2ccccc2)c(OC)c1	5	0	-4	4	0	x	x
NC(=O)c1cc([N+](=O)[O-])ccc1Nc1ccccc1	0	x	-8	x	2	x	x
O=C(Oc1cccc(-c2cnc3ccccc3n2)c1)c1ccco1	10*	0	-4	4	2	8.7*	13*
O=C(/C=C/c1ccncc1)c1ccc2c(c1)OCCO2	-4	0	-1	1	1	x	x
O=C(NNC(=O)c1ccccc1F)c1ccc2[nH]c(=O)c(=O)[nH]c2c1	1	x	-7	1	2	x	x
COc1ccccc1NC(=O)c1cccnc1	8.7*	0	-3	1	5	-1	-1
Cc1cccc(-c2cccc3c4c([nH]c23)[C@@H]2C[C@H](N(C)C(=O)NC3CCCCC3)[C@H]([C@H](C)O)CN2CC4)c1	-5	x	x	x	x	x	x
Cc1cccc(NC(=O)[C@H]2CC(=O)O[C@@H]2c2ccccc2)c1C	-1	x	x	x	x	x	x
COC(=O)[C@]12C[C@H](CC(=O)N3CCN(C(=O)c4ccco4)CC3)C(=O)N(Cc3ccco3)C1=C[C@H](C(C)(C)C)O[C@@H]2C	-3	x	x	x	x	x	x
CCOC(=O)CC[C@H]1CC[C@]2(CCCN(C(=O)c3cccnc3)C2)O1	-2	x	x	x	x	x	x
SMILES	SMARCA2 activ	Hsp70 act	GalR3 antagonist	HIF activator	FXN GAA850 act	SMARCA2 conf	VP16 Luc act
CC(=O)N1CCc2c1cccc2S(=O)(=O)NC(CC(C)C)C(=O)Nc1ccccc1C (stereo not given)	3	x	x	x	x	x	x
Cc1ccc(C(=O)N/C(=C/c2ccco2)C(=O)NCC2CCCO2)cc1 (stereo not given)	9.9*	0	-10	0	1	2	1
COc1ccc(-c2cnc3c(NC=O)cc(-c4ccc(S(C)(=O)=O)cc4)cn23)cc1OC	11*	x	-7	x	-5	11*	4
Brc1ccc(/C=C/C=N/Nc2nc3ccccc3s2)cc1	13*	0	-6	3	3	6	8.7*
O=C(N[C@@H](Cc1cccnc1)C(=O)N1CCC[C@H]1C(=O)NCCc1ccccc1Cl)c1cccs1	-1	x	-2	x	x	x	x
Brc1ccc(Cn2c(-c3cncs3)nc3ccccc32)cc1	8.8*	0	-5	2	4	7	2
COCCCNCCCCOc1ccc(OCc2ccccc2)cc1	4	0	-8	1	4	x	x
COc1ccc(NC(=O)c2ccc(-c3ccc(-c4noc(C)n4)cc3C)cc2)cc1N1CCN(C)CC1	13*	x	1	x	0	17*	0
COc1ccc(C)cc1S(=O)(=O)N1CCc2ccccc2C1	2	x	-10	-27	0	x	x
Cc1sc(=NC(=O)c2ccco2)n(C)c1-c1ccc(F)cc1	8.8*	0	-6	2	2	14*	12*
O=C1C(Sc2ccccc2)=C[C@@]2(O)CC[C@@H](O)[C@]1(Sc1ccccc1)[C@H]2O	12*	x	-3	x	x	10*	2
CC(=O)Nc1cccc(/C(C)=N/NC(=O)c2ccc(O)cc2)c1	8.1*	0	-3	2	-1	3	1
CCOc1cc(C2NN=C(c3ccccc3)S2)ccc1OCc1ccc(F)cc1 (stereo not given)	14*	0	0	2	7	-3	9.3*
N/C(=N\N=C\c1ccc(O)c(O)c1)c1nonc1N	5	x	-8	3	2	x	x
Cc1ccc2c(c1)C(=NC1CCCCC1)c1cc3ccccc3nc1-2	11*	0	-5	3	4	11*	7.6*
Cc1ccc(SCCNC(=S)Nc2ccc(C)c(C)c2)cc1	-3	0	2	0	-1	x	x
CC(C)n1c(NCc2nc3ccccc3n2C)nc2ccccc21	-3	0	-5	0	-3	x	x
O=P(Cc1cccc[n+]1[O-])(c1ccccc1)c1ccccc1	3	-1	-6	0	-2	x	x
CCCCCn1nnnc1C1(C)CSCC(=O)N1Cc1ccco1 (stereo not given)	1	x	x	x	x	x	x
